The values below come from PubChem BioAssay (NCATS).

Common to all, as to experiment: qHTS profiling for inhibitors of Plasmodium falciparum proliferation (AID 504749); also: nearly all actives have a fitted effect of over 60% in size
Settings in all cases: P. falciparum in erythrocytes, SYBR Green DNA, 72 h; series mostly up to 28.7 µM
(In general: Quantitative high-throughput screening tests each substance at several concentrations.)

In one test the test system is FAB9. The method in brief:
(§1)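 Three-day growth assay of blood-stage parasites in erythrocytes (0.3% parasitemia, 2.5% hematocrit) at 37 C, 5% CO2, quantified by SYBR Green DNA staining after overnight detergent lysis.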

The test system of the next test is GB4. The method in brief:
as §1

For a further test, the system named is HB3. The method in brief:
as §1

Another test relates to ICS. The method in brief: as §1
The next test deals with JCK. The method in brief:
as §1

Another test concerns N140. The method in brief:
as §1

Another test concerns P93_24. The method in brief:
as §1

The next test has as its system P94_40. The method in brief: as §1
A further test deals with PAD. The method in brief:
as §1

The test system of another test is PC15. The method in brief:
as §1

Inconclusive results are not listed. Active and inactive are the calls of the source. Calls follow the shape of the dose curve; as a rule, active = well fitted inhibition curve with a large enough effect; inconclusive = small, poorly fitted or top-dose-only effect; inactive = flat fitted curve, though single readings scatter.
Potency is read from the fitted curve at half-maximal effect.

Turning to `C=CCc1cc(OC)c(O)c(C(=O)NCCO)c1`, the Potency entry in the test on FAB9, with GB4, in the test with HB3, in the test with ICS, in the test with JCK and in the test with N140 was “inactive” throughout. Also, the Potency entry in the test on P93_24, in the test with P94_40, in the test on PAD and in the test with PC15 was “inactive” each time.

With `Cc1nc2n(c(=O)c1CCN1CCC(c3noc4cc(F)ccc34)CC1)CCCC2`, the Potency result in the test on FAB9, in the test with GB4, with HB3, in the test with JCK, in the test with N140 and in the test on P93_24 was “inactive” throughout. Also, the Potency entry in the test with P94_40, in the test on PAD and with PC15 was “inactive” throughout. Further, the Potency in the test on ICS was 12600 nM (active).

In the case of `COc1ccc2cc([C@H](C)C(=O)O)ccc2c1`, the Potency result in the test with FAB9, in the test on GB4, in the test on HB3, in the test with JCK, in the test with N140 and in the test with P94_40 was “inactive” each time. In addition, the Potency result in the test on PAD and with PC15 was “inactive” each time.

Consider `O=P(O)(O)C(O)(Cn1ccnc1)P(=O)(O)O`, for which the Potency result in the test on FAB9, in the test on GB4, with HB3, in the test on ICS, in the test with JCK and with N140 was “inactive” in each case. Moreover, the Potency entry in the test on P93_24, with P94_40, in the test on PAD and in the test with PC15 was “inactive” throughout.

On to `CCCc1cc(=O)[nH]c(=S)[nH]1`, for which the Potency entry in the test on FAB9, in the test with GB4, in the test on HB3, in the test on ICS, in the test with JCK and with N140 was “inactive” each time. In addition, the Potency entry in the test with P93_24, with P94_40, with PAD and with PC15 was “inactive” each time.

For the molecule `CCc1nc(N)nc(N)c1-c1ccc(Cl)cc1`, the Potency in the test on FAB9 was 50.1 nM (active); with GB4 it was 19 nM (active); with HB3, 11200 nM (active). In addition, the Potency result in the test with JCK, with N140, in the test with P93_24, in the test with P94_40, in the test with PAD and in the test on PC15 was “inactive” throughout.

On to `Nc1ccc(S(N)(=O)=O)cc1`, for which the Potency result with FAB9, in the test with GB4, with HB3, in the test on ICS, in the test on JCK and in the test on N140 was “inactive” throughout. The Potency entry with P93_24, with P94_40, with PAD and with PC15 was “inactive” throughout.

Consider `CCCOc1ccc2nc(NC(=O)OC)[nH]c2c1`, for which the Potency result with FAB9, in the test on GB4, in the test with HB3, in the test on ICS, in the test with JCK and in the test on N140 was “inactive” throughout. In addition, the Potency result with P93_24, with P94_40, in the test with PAD and in the test on PC15 was “inactive” throughout.

As to `N=C(N=C(N)N)N1CCOCC1`, the Potency entry in the test with FAB9, in the test with GB4, with HB3, in the test on ICS, in the test on JCK and with N140 was “inactive” in each case. Moreover, the Potency result in the test on P93_24, in the test with P94_40, in the test with PAD and in the test on PC15 was “inactive” each time.

For `CCC(C)(Oc1ccc(C2(c3ccc(OC(C)(CC)C(=O)O)cc3)CCCCC2)cc1)C(=O)O` (centres undefined), the Potency result with FAB9, in the test on GB4, in the test with HB3, in the test with ICS, with JCK and in the test on N140 was “inactive” each time. The Potency result in the test on P93_24, in the test with P94_40, in the test on PAD and with PC15 was “inactive” each time.

Take `Nc1cc(C(Cl)=C(Cl)Cl)c(S(N)(=O)=O)cc1S(N)(=O)=O`: the Potency entry in the test with FAB9, in the test with GB4, in the test on HB3, in the test with ICS, in the test on JCK and with N140 was “inactive” throughout. For the same molecule, the Potency result in the test on P93_24, in the test on P94_40, in the test on PAD and in the test with PC15 was “inactive” each time.

`CN(C)C(=O)COC(=O)Cc1ccc(OC(=O)c2ccc(N=C(N)N)cc2)cc1`: the Potency result with FAB9, in the test with GB4, with HB3, in the test with ICS, with JCK and in the test on N140 was “inactive” in each case. In addition, the Potency entry with P93_24, with P94_40, with PAD and in the test on PC15 was “inactive” throughout.

Regarding `Cc1cc(=O)c2c(O)c3c(O)cc(=O)c4c3c3c(cc(O)c1c23)C(C)(C)C=4O`, in the test with FAB9, the Potency result was “inactive”. In addition, the Potency in the test with GB4 is 2130 nM (active); in the test on HB3, 2000 nM (active); in the test on ICS, 355 nM (active); with N140 it was 1000 nM (active); with P93_24, 2240 nM (active); in the test with P94_40 it was 2000 nM (active). In addition, the Potency with PAD is 2510 nM (active); in the test on PC15, 3980 nM (active).

With `CCOC(=O)c1c(C)n(C)c2ccc(O)cc12`, the Potency entry in the test on FAB9, with GB4, in the test with HB3, in the test with ICS, with JCK and in the test with P93_24 was “inactive” each time. Moreover, the Potency entry with P94_40, with PAD and with PC15 was “inactive” in each case.

`CN(C)c1ccc2nc3ccc(=[N+](C)C)cc-3sc2c1`: the Potency in the test on FAB9 was 31.6 nM (active); in the test with GB4 it was 30.1 nM (active); in the test on HB3 it was 22.4 nM (active); in the test with ICS it was 7.1 nM (active); in the test with N140, 56.2 nM (active); with P93_24, 31.6 nM (active). The Potency in the test on P94_40 is 44.7 nM (active); in the test on PAD, 31.6 nM (active).

`CNC[C@@H](O)[C@@H](O)[C@H](O)[C@H](O)CO`: the Potency entry with FAB9, with GB4, in the test with HB3, with ICS, in the test with JCK and in the test on N140 was “inactive” throughout. For the same molecule, the Potency result in the test on P93_24, in the test with P94_40, with PAD and in the test with PC15 was “inactive” in each case.

On to `Cn1c(NCCN(CCO)CCCc2ccc([N+](=O)[O-])cc2)cc(=O)n(C)c1=O`, for which the Potency entry with FAB9, with GB4, in the test with HB3, in the test with ICS, in the test on JCK and in the test with N140 was “inactive” throughout. Moreover, the Potency entry in the test with P93_24, with P94_40, with PAD and in the test on PC15 was “inactive” throughout.

As to `Cc1c(OCC(F)(F)F)ccnc1CS(=O)c1nc2ccccc2[nH]1` (centres undefined), the Potency result with FAB9, with GB4, with HB3, in the test with JCK, with N140 and in the test on P93_24 was “inactive” throughout. In addition, the Potency entry in the test on P94_40, with PAD and in the test on PC15 was “inactive” throughout.

For `COCCCOc1ccnc(CS(=O)c2nc3ccccc3[nH]2)c1C` (centres undefined), the Potency result in the test on FAB9, in the test with GB4, in the test with HB3, with JCK, with N140 and in the test on P94_40 was “inactive” throughout. Moreover, in the test on PC15, the Potency entry is “inactive”.
